Results: ChEMBL document CHEMBL1961873, “Compounds: GSK PKIS; Assays: Nanosyn kinase panel” (2012)

Experiments:
[1] = target: RAC-alpha serine/threonine-protein kinase (Homo sapiens) (UniProt P31749); details: at 0.1 µM
[2] = target: RAC-alpha serine/threonine-protein kinase (Homo sapiens) (UniProt P31749); details: at 1 µM
[3] = target: RAC-beta serine/threonine-protein kinase (Homo sapiens) (UniProt P31751); details: at 0.1 µM
[4] = target: RAC-beta serine/threonine-protein kinase (Homo sapiens) (UniProt P31751); details: at 1 µM
[5] = target: RAC-gamma serine/threonine-protein kinase (Homo sapiens) (UniProt Q9Y243); details: at 0.1 µM
Sequence of RAC-gamma serine/threonine-protein kinase (Homo sapiens) (Q9Y243 whole entry): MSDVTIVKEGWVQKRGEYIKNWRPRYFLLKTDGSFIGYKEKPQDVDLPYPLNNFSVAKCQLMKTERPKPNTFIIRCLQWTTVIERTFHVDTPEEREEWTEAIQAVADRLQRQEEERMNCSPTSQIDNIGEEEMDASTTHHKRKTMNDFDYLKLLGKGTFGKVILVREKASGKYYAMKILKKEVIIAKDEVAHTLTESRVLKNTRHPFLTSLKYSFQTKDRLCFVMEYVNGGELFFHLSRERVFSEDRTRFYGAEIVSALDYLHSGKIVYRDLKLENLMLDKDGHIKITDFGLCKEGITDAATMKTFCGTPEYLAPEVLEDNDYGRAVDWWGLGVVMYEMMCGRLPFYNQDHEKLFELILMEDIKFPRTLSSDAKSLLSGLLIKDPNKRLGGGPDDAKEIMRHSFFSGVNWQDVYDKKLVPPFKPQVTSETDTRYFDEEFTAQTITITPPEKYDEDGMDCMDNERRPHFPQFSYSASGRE

[6] = target: RAC-gamma serine/threonine-protein kinase (Homo sapiens) (UniProt Q9Y243); details: at 1 µM
[7] = target: G protein-coupled receptor kinase 6 (Homo sapiens) (UniProt P43250); details: at 0.1 µM
Sequence of G protein-coupled receptor kinase 6 (Homo sapiens) (P43250 whole entry, looked up): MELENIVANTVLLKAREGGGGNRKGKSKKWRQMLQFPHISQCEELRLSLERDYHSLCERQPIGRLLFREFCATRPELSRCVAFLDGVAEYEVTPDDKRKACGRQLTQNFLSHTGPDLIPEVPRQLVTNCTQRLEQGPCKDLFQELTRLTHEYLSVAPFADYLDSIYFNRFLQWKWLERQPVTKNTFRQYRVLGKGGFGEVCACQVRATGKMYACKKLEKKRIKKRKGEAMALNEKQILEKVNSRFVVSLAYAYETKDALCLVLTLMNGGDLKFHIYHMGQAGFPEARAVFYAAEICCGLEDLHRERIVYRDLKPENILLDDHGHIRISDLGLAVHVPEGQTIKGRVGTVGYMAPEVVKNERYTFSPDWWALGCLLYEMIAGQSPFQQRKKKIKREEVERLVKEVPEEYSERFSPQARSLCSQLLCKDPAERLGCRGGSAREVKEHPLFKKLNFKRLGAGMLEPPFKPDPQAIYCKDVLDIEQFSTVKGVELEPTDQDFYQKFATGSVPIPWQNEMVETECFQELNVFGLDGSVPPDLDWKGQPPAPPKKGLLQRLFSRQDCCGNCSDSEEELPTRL

[8] = target: G protein-coupled receptor kinase 6 (Homo sapiens) (UniProt P43250); details: at 1 µM
[9] = target: T1, Rhodopsin kinase GRK7 (Homo sapiens) (UniProt Q8WTQ7); details: at 0.1 µM
T1 sequence (whole entry): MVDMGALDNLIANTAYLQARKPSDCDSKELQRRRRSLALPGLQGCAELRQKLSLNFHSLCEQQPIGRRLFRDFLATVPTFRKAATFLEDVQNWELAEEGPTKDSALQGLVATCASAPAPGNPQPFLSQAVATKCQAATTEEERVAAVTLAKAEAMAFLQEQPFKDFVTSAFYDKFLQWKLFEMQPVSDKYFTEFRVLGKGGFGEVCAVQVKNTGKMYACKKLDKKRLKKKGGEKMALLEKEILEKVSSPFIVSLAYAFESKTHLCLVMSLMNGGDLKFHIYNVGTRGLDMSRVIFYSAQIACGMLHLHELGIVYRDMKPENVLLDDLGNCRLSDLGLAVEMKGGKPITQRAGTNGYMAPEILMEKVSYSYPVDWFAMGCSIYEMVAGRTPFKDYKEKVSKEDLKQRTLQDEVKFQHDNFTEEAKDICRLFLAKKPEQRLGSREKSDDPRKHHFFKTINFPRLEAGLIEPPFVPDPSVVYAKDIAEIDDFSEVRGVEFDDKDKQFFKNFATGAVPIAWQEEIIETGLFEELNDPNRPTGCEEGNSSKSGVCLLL

[10] = target: T1, Rhodopsin kinase GRK7 (Homo sapiens); details: at 1 µM
[11] = target: Serine/threonine-protein kinase MRCK alpha (Homo sapiens) (UniProt Q5VT25); details: at 0.1 µM
[12] = target: Serine/threonine-protein kinase MRCK alpha (Homo sapiens) (UniProt Q5VT25); details: at 1 µM
[13] = target: Serine/threonine-protein kinase MRCK beta (Homo sapiens) (UniProt Q9Y5S2); details: at 0.1 µM
Sequence of Serine/threonine-protein kinase MRCK beta (Homo sapiens) (Q9Y5S2 whole entry): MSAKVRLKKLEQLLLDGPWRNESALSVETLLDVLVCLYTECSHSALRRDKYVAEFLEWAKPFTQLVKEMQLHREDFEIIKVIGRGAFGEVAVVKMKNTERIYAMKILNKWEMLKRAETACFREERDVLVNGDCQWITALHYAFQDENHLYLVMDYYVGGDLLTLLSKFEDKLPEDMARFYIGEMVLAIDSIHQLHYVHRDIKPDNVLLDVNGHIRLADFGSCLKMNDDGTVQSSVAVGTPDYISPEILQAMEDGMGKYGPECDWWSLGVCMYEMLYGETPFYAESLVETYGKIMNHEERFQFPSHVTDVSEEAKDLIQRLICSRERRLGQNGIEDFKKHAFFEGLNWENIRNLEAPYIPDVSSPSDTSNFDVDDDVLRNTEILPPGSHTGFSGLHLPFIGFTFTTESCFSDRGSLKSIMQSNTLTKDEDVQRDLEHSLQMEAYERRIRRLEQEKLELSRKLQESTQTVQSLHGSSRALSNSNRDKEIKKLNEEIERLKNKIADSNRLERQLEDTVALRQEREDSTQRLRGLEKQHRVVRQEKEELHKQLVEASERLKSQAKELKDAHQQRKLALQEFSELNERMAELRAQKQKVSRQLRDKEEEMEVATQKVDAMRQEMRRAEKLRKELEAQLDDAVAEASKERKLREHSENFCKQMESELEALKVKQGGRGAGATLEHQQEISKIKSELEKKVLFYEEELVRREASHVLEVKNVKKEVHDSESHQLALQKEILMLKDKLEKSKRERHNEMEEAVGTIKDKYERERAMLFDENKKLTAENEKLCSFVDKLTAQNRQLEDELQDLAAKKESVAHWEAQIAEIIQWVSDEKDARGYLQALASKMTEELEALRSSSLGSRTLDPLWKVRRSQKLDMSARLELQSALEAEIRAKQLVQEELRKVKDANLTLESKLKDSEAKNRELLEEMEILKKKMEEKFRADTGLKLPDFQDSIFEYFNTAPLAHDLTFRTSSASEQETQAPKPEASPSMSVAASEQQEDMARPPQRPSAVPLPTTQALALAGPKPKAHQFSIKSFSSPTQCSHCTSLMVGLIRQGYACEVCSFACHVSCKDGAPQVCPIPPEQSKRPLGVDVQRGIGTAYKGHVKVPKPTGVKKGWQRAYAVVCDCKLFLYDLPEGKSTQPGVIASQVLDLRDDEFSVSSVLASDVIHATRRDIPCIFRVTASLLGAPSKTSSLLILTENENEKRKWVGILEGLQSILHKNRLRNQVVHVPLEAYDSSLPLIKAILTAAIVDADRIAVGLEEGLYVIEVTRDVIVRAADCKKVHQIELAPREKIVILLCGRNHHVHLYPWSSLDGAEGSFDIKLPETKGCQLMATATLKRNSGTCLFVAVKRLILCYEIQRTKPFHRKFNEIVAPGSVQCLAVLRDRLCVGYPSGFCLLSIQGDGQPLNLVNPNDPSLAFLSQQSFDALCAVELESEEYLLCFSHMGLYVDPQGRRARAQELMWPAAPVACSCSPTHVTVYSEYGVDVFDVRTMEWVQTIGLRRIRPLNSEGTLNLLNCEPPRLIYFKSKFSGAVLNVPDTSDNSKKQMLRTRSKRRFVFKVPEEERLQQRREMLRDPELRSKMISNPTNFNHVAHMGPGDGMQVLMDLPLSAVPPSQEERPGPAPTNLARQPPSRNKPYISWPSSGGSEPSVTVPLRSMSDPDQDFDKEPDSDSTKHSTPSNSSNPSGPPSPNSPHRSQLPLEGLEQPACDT

[14] = target: Serine/threonine-protein kinase MRCK beta (Homo sapiens) (UniProt Q9Y5S2); details: at 1 µM
[15] = target: Ribosomal protein S6 kinase alpha-5 (Homo sapiens) (UniProt O75582); details: at 0.1 µM
Sequence of Ribosomal protein S6 kinase alpha-5 (Homo sapiens) (O75582 whole entry, looked up): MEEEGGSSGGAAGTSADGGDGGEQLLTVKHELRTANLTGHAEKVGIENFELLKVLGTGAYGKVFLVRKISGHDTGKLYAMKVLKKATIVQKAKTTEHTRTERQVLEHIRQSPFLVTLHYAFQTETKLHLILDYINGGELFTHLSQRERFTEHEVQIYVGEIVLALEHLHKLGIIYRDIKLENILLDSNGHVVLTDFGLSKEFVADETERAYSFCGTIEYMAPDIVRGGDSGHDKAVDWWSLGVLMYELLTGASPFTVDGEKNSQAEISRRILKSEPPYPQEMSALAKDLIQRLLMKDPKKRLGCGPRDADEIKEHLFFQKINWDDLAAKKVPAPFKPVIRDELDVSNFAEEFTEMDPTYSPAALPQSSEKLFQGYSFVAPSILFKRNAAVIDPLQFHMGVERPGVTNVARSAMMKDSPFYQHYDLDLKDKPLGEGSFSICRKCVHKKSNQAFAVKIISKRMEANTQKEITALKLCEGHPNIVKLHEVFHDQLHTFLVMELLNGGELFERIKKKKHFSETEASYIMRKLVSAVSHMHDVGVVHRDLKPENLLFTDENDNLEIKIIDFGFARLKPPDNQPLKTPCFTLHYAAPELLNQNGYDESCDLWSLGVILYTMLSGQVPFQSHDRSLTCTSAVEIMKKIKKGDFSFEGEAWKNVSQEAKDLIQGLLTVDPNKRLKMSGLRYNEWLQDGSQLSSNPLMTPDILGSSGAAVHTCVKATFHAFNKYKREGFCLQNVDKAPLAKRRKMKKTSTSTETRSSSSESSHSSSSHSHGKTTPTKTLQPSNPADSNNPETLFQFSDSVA

[16] = target: Ribosomal protein S6 kinase alpha-5 (Homo sapiens) (UniProt O75582); details: at 1 µM
[17] = target: Ribosomal protein S6 kinase alpha-4 (Homo sapiens) (UniProt O75676); details: at 0.1 µM
[18] = target: Ribosomal protein S6 kinase alpha-4 (Homo sapiens) (UniProt O75676); details: at 1 µM
[19] = target: Ribosomal protein S6 kinase beta-1 (Homo sapiens) (UniProt P23443); details: at 0.1 µM
Sequence of Ribosomal protein S6 kinase beta-1 (Homo sapiens) (P23443 whole entry, looked up): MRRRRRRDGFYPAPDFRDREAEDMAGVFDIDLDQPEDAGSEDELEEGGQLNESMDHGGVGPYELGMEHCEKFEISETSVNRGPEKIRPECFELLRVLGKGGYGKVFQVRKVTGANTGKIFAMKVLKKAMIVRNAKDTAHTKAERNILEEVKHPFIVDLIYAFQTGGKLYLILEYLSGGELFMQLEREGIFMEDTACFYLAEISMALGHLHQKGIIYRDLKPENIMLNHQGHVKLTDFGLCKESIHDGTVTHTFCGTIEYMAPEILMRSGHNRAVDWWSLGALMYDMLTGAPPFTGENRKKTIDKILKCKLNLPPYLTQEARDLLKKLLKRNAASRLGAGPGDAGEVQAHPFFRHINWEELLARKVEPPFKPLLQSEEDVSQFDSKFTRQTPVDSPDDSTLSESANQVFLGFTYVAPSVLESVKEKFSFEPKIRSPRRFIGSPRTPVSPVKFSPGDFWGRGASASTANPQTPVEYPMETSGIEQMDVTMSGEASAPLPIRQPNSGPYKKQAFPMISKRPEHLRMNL

[20] = target: Ribosomal protein S6 kinase beta-1 (Homo sapiens) (UniProt P23443); details: at 1 µM

Sequence of RAC-alpha serine/threonine-protein kinase (Homo sapiens) (P31749 whole entry): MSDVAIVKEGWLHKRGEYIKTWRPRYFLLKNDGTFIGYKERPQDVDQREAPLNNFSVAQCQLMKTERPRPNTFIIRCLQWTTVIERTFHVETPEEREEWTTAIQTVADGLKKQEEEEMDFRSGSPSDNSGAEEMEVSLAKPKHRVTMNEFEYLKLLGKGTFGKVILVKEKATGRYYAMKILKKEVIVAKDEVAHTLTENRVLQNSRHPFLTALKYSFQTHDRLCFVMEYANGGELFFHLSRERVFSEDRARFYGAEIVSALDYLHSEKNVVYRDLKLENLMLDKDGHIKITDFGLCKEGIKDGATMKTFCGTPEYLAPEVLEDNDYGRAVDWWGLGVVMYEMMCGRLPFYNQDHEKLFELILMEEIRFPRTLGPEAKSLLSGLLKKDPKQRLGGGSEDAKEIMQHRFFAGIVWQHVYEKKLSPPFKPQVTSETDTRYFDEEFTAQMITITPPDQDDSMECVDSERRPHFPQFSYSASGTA
Sequence of RAC-beta serine/threonine-protein kinase (Homo sapiens) (P31751 whole entry): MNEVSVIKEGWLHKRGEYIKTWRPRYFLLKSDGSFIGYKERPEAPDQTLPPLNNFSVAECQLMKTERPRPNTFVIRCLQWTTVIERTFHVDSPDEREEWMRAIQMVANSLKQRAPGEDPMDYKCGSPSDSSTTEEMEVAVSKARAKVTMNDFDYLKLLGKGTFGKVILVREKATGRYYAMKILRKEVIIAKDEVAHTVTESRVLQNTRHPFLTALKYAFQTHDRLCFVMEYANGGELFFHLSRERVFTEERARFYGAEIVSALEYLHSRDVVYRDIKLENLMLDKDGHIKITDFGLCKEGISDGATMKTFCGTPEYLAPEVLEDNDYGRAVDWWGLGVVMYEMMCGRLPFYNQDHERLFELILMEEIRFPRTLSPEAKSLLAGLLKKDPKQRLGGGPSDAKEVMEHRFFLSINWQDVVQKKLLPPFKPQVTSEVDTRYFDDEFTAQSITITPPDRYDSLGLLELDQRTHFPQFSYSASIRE

Row | Compound | inhibition [1] | inhibition [2] | inhibition [3] | inhibition [4] | inhibition [5] | inhibition [6] | inhibition [7] | inhibition [8] | inhibition [9] | inhibition [10] | inhibition [11] | inhibition [12] | inhibition [13] | inhibition [14] | inhibition [15] | inhibition [16] | inhibition [17] | inhibition [18] | inhibition [19] | inhibition [20]
1 | NS(=O)(=O)c1ccc(N/N=C2\C(=O)Nc3ccc(C(=O)NCCCn4ccnc4)cc32)cc1 | -0.12% | 0.95% | 2.05% | 2.17% | 0.96% | 2.49% | 5.79% | 16.3% | 7.64% | 18% | 0.3% | 7.89% | 0.34% | 5.24% | 9.46% | 11.1% | 3.85% | 13.7% | 1.91% | 8.54%
2 | O=C(Nc1n[nH]c2nc(-c3ccco3)ccc12)C1CC1 | -0.33% | 0.8% | 0.45% | 0.89% | 0.35% | 0.8% | 1.97% | -2.2% | -1.29% | -7.98% | -0.04% | -0.15% | 0.63% | 3.54% | 6.97% | 8.4% | 1.68% | 3.29% | 1.44% | 2.43%
3 | CCS(=O)(=O)c1ccc(OC)c(Nc2ncc(-c3cccc(-c4ccccc4F)c3)o2)c1 | -0.24% | -0.11% | 0.25% | 0.43% | 1.02% | -0.29% | 1.94% | -0.56% | 0.7% | -0.85% | -0.09% | -0.52% | 0.66% | 1.36% | 0.09% | 1.42% | 0.74% | 1.94% | 0.15% | 1.18%
4 | NS(=O)(=O)c1ccc(N/N=C2\C(=O)Nc3ccc(-c4cnco4)cc32)cc1 | -3.71% | -3.3% | -3.63% | -1.8% | -3.1% | -0.96% | -0.25% | 2.71% | 8.59% | 7.29% | 0.37% | 8.38% | 0.26% | 6.65% | -1.59% | -0.36% | 0.74% | 3.26% | 0.79% | 6.58%
5 | CCc1ccc(Oc2nccc(-c3c(-c4ccc(F)cc4)ncn3C3CCNCC3)n2)cc1 | 2.02% | 3.72% | 2.05% | 3.62% | 2.08% | 11.5% | 3.46% | 4.51% | 6.57% | 7.25% | 10% | 12% | 0.41% | 4.65% | 2.63% | 4.23% | 3.19% | 5.69% | 1.57% | 5.93%
6 | N#Cc1ccc(Oc2nccc(-c3c(-c4ccc(F)cc4)ncn3C3CCNCC3)n2)cc1 | -0.06% | 0.41% | 0.99% | 3.57% | 2.37% | 2.2% | -0.24% | 2.68% | 8.83% | 5.35% | -6.56% | -3.04% | -1.06% | 0.02% | 1.54% | -0.96% | 3.03% | 1.76% | 1.84% | 2.31%
7 | CCS(=O)(=O)c1ccc(OC)c(Nc2ncc(-c3ccccc3Cl)o2)c1 | 0.85% | 0.46% | 0.22% | 0.16% | 0.76% | 0.93% | 2.4% | -0.11% | -1.21% | -6.79% | -0.23% | 1.6% | -0.41% | 0.3% | 0.87% | 3.53% | 0.38% | 1.77% | 0.04% | 2.73%
8 | NC(=O)c1cc(-c2ccncc2)cc(-c2ccccc2)c1N | 0.73% | 0.01% | 1.93% | 2.56% | 0.25% | 3.46% | 3.52% | 3.56% | 5.22% | 9.17% | 0.84% | -0.04% | 1.07% | 2.4% | -1.53% | 0.93% | 2.32% | 3.43% | 3.54% | 2.1%
